Results filed as inconclusive are left out. Active and inactive are the calls of the source. Unless noted, the call rests on the fitted dose curve; in most records, active means well fitted inhibition curve with a large enough effect; inconclusive means small, poorly fitted or top-dose-only effect; inactive means flat fitted curve, though single readings scatter.
Legend:
[1] = qHTS drug screen for cell cycle checkpoint inhibitors in PARPi-resistant BRCA-mutant ovarian cancer cell lines. (AID 1963452; calls by dose curve); conditions: PEO1/OlaR viability, CellTiter-Glo luminescence, 96 h, stronger effect = lower value
Procedure, shortened: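 PEO1, PEO4 and PEO1/OlaR ovarian cancer cells, 600 per well, exposed 96 h at 37C to a dilution series. Viability read by CellTiter-Glo luminescence, normalized to DMSO and empty wells; activity summarized as Z-AUC.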

[2] = qHTS profiling for inhibitors of Plasmodium falciparum proliferation (AID 504749); further: nearly all actives have a fitted effect of over 60% in size; further: potency means the concentration at half of the fitted maximal effect;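 on activity, negative = inhibition: 0% = DMSO vehicle and full inhibition = artemisinin control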; conditions: P. falciparum in erythrocytes, SYBR Green DNA, 72 h
Procedure, shortened: (§1)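 SYBR Green fluorescence (ex 485 nm, em 535 nm) reports parasite DNA after 72 h compound exposure of infected red cells at 0.3% parasitemia, 2.5% hematocrit; signal normalized to 0.29 uM artemisinin and vehicle wells.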

3D7 = assay: as above; conditions: P. falciparum in erythrocytes, SYBR Green DNA, 72 h; series mostly up to 28.7 µM
Procedure, shortened: as §1

7G8 = assay: as above; conditions: P. falciparum in erythrocytes, SYBR Green DNA, 72 h; series mostly up to 28.7 µM
Procedure, shortened: as §1

AA1029 = assay: as above; conditions: P. falciparum in erythrocytes, SYBR Green DNA, 72 h; series mostly up to 28.7 µM
Procedure, shortened: as §1

AS120 = assay: as above; conditions: P. falciparum in erythrocytes, SYBR Green DNA, 72 h; series mostly up to 28.7 µM
Procedure, shortened: as §1

ATS95 = assay: as above; conditions: P. falciparum in erythrocytes, SYBR Green DNA, 72 h; series mostly up to 28.7 µM
Procedure, shortened: as §1

C2A = assay: as above; conditions: P. falciparum in erythrocytes, SYBR Green DNA, 72 h; series mostly up to 28.7 µM
Procedure, shortened: as §1

CP185 = assay: as above; conditions: P. falciparum in erythrocytes, SYBR Green DNA, 72 h; series mostly up to 28.7 µM
Procedure, shortened: as §1

CP192 = assay: as above; conditions: P. falciparum in erythrocytes, SYBR Green DNA, 72 h; series mostly up to 28.7 µM
Procedure, shortened: as §1

CP194 = assay: as above; conditions: P. falciparum in erythrocytes, SYBR Green DNA, 72 h; series mostly up to 28.7 µM
Procedure, shortened: as §1

CP201 = assay: as above; conditions: P. falciparum in erythrocytes, SYBR Green DNA, 72 h; series mostly up to 28.7 µM
Procedure, shortened: as §1

CP203 = assay: as above; conditions: P. falciparum in erythrocytes, SYBR Green DNA, 72 h; series mostly up to 28.7 µM
Procedure, shortened: as §1

CP211 = assay: as above; conditions: P. falciparum in erythrocytes, SYBR Green DNA, 72 h; series mostly up to 28.7 µM
Procedure, shortened: as §1

[3] = qHTS for identification of novel therapeutic agents for treatment of microphthalmiaassociated transcription factor (MiT) renal cell carcinoma (RCC) (AID 1963991); conditions: CellTiter-Glo, 48 h, stronger effect = lower value
Procedure, shortened: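 Viability of three TFE3-fusion renal carcinoma lines measured by CellTiter-Glo after 48 h treatment with each of 1912 compounds at 11 concentrations. Responses scaled between DMSO (100%) and empty wells (0%) before curve fitting.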

ATS189 = assay: qHTS profiling for inhibitors of Plasmodium falciparum proliferation (AID 504749); further: nearly all actives have a fitted effect of over 60% in size; further: potency means the concentration at half of the fitted maximal effect;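 on activity, negative = inhibition: 0% = DMSO vehicle and full inhibition = artemisinin control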; conditions: P. falciparum in erythrocytes, SYBR Green DNA, 72 h; series mostly up to 28.7 µM
Procedure, shortened: as §1

CP191 = assay: as above; conditions: P. falciparum in erythrocytes, SYBR Green DNA, 72 h; series mostly up to 28.7 µM
Procedure, shortened: as §1

[4] = measured here: PEO1 parental Z-AUC
[5] = at 28.7 µM (top of the series), parasite line A
[6] = at 28.7 µM (top of the series), parasite line B
[7] = TFE3-RCC UOK109 viability, measured here: UOK109 Z-AUC
[8] = TFE3-RCC viability, measured here: UOK124 Z-AUC
[9] = TFE3-RCC viability, measured here: UOK145 Z-AUC
[10] = at 12.8 µM (top of the series), parasite line A
[11] = at 12.8 µM (top of the series), parasite line B

CC(C)NCC(O)COc1ccc(CCOCC2CC2)cc1 (configuration not stated)
1.01: Z-AUC ([1]; measured here: PEO4 Z-AUC)
inactive: Z-AUC [1] 1.3 | activity, negative = inhibition [2, 5] 13.9% | activity, negative = inhibition [2, 6] -3.18% | Potency (3D7) | Potency (AA1029) | Potency (AS120) | Potency (ATS95) | Potency (C2A) | Potency (CP185) | Potency (CP192) | Potency (CP194) | Potency (CP201) | Potency (CP203) | Potency (CP211)
0.99: Z-AUC [1, 4]
active: Potency (7G8) 11.2 µM

C[C@](N)(Cc1ccc(O)c(O)c1)C(=O)O
1.39: Z-AUC [1, 4]
1.22: Z-AUC ([1]; measured here: PEO4 Z-AUC)
-0.0394: z-score [3, 9]
inactive: Z-AUC [1] 0.359 | activity, negative = inhibition [2, 5] 5.92% | activity, negative = inhibition [2, 6] -9.27% | Potency (3D7) | Potency (7G8) | Potency (AA1029) | Potency (AS120) | Potency (ATS189) | Potency (ATS95) | Potency (C2A) | Potency (CP185) | Potency (CP191) | Potency (CP192) | Potency (CP194) | Potency (CP201) | Potency (CP203) | Potency (CP211)
0.112: z-score [3, 7]
-0.114: z-score [3, 8]

Cc1cnc(C(=O)NCCc2ccc(S(=O)(=O)NC(=O)NC3CCCCC3)cc2)cn1
0.686: Z-AUC [1, 4]
inactive: Z-AUC [1] 0.935 | activity, negative = inhibition [2, 5] 8.33% | activity, negative = inhibition [2, 6] 4.07% | Potency (3D7) | Potency (7G8) | Potency (AA1029) | Potency (AS120) | Potency (ATS189) | Potency (ATS95) | Potency (C2A) | Potency (CP185) | Potency (CP191) | Potency (CP192) | Potency (CP194) | Potency (CP201) | Potency (CP203) | Potency (CP211)
0.444: Z-AUC ([1]; measured here: PEO4 Z-AUC)

CN(C)c1nc(N(C)C)nc(N(C)C)n1
0.778: Z-AUC [1, 4]
inactive: Z-AUC [1] 1.32 | activity, negative = inhibition [2, 10] 7.93% | activity, negative = inhibition [2, 11] -1.03% | Potency (3D7) | Potency (7G8) | Potency (AA1029) | Potency (AS120) | Potency (ATS189) | Potency (ATS95) | Potency (C2A) | Potency (CP185) | Potency (CP191) | Potency (CP192) | Potency (CP194) | Potency (CP201) | Potency (CP203) | Potency (CP211)
0.807: Z-AUC ([1]; measured here: PEO4 Z-AUC)

CN1C(C(=O)Nc2ccccn2)=C(O)c2ccccc2S1(=O)=O
0.354: Z-AUC ([1]; measured here: PEO4 Z-AUC)
0.178: Z-AUC [1, 4]
inactive: Z-AUC [1] 0.47 | activity, negative = inhibition [2, 10] -3.72% | activity, negative = inhibition [2, 11] -0.0614% | Potency (3D7) | Potency (7G8) | Potency (AA1029) | Potency (AS120) | Potency (ATS189) | Potency (ATS95) | Potency (C2A) | Potency (CP185) | Potency (CP191) | Potency (CP192) | Potency (CP194) | Potency (CP201) | Potency (CP203) | Potency (CP211)

CC(C)C(=O)Nc1ccc([N+](=O)[O-])c(C(F)(F)F)c1
inactive: Z-AUC [1] -1.15 | activity, negative = inhibition [2, 5] 5.81% | activity, negative = inhibition [2, 6] 10.3% | Potency (3D7) | Potency (AA1029) | Potency (AS120) | Potency (ATS189) | Potency (ATS95) | Potency (C2A) | Potency (CP185) | Potency (CP191) | Potency (CP192) | Potency (CP194) | Potency (CP201) | Potency (CP203) | Potency (CP211)
0.418: Z-AUC ([1]; measured here: PEO4 Z-AUC)
-0.423: Z-AUC [1, 4]

CCOC(=O)c1ncn2c1CN(C)C(=O)c1cc(F)ccc1-2
1.08: Z-AUC [1, 4]
1.29: Z-AUC ([1]; measured here: PEO4 Z-AUC)
inactive: Z-AUC [1] 1.34 | activity, negative = inhibition [2, 5] 8.32% | activity, negative = inhibition [2, 6] 17% | Potency (3D7) | Potency (AA1029) | Potency (AS120) | Potency (ATS189) | Potency (ATS95) | Potency (C2A) | Potency (CP185) | Potency (CP191) | Potency (CP192) | Potency (CP194) | Potency (CP201) | Potency (CP203) | Potency (CP211)

CN(C)CCCN1c2ccccc2CCc2ccc(Cl)cc21
-0.498: Z-AUC [1, 4]
-0.622: Z-AUC ([1]; measured here: PEO4 Z-AUC)
inactive: Z-AUC [1] -0.0245 | activity, negative = inhibition [2, 5] -15.4% | activity, negative = inhibition [2, 6] -29.1% | Potency (3D7) | Potency (C2A) | Potency (CP185) | Potency (CP201) | Potency (CP211)
active: Potency (7G8) 5.01 µM

CN(C)CCC=C1c2ccccc2C=Cc2ccccc21
0.579: Z-AUC [1, 4]
0.349: Z-AUC ([1]; measured here: PEO4 Z-AUC)
active: Potency (7G8) 7.94 µM
inactive: Z-AUC [1] -0.345 | activity, negative = inhibition [2, 5] -3.11% | activity, negative = inhibition [2, 6] -19.2% | Potency (3D7) | Potency (ATS189) | Potency (C2A) | Potency (CP185) | Potency (CP192) | Potency (CP211)

NC12CC3CC(CC(C3)C1)C2
inactive: Z-AUC [1] 0.0042 | activity, negative = inhibition [2, 5] 8.47% | activity, negative = inhibition [2, 6] 14.2% | Potency (3D7) | Potency (AA1029) | Potency (AS120) | Potency (ATS189) | Potency (ATS95) | Potency (C2A) | Potency (CP185) | Potency (CP191) | Potency (CP192) | Potency (CP194) | Potency (CP201) | Potency (CP203) | Potency (CP211)
0.0418: Z-AUC [1, 4]
0.463: Z-AUC ([1]; measured here: PEO4 Z-AUC)

CN1CCN2c3ccccc3Cc3ccccc3C2C1 (configuration not stated)
inactive: activity, negative = inhibition [2, 5] 6.93% | activity, negative = inhibition [2, 6] 3.33% | Potency (3D7) | Potency (7G8) | Potency (AA1029) | Potency (AS120) | Potency (ATS189) | Potency (ATS95) | Potency (C2A) | Potency (CP185) | Potency (CP191) | Potency (CP192) | Potency (CP194) | Potency (CP201) | Potency (CP203) | Potency (CP211)

CN(C)CCOC(c1ccccc1)c1ccccc1
inactive: Z-AUC [1] -0.454 | activity, negative = inhibition [2, 5] 13.6% | activity, negative = inhibition [2, 6] 11.2% | Potency (3D7) | Potency (CP191) | Potency (CP192) | Potency (CP201)
0.718: Z-AUC [1, 4]
active: Potency (7G8) 11.2 µM
-0.44: Z-AUC ([1]; measured here: PEO4 Z-AUC)

CN1CCC(=C2c3ccccc3C=Cc3ccccc32)CC1
inactive: Z-AUC [1] 0.372 | activity, negative = inhibition [2, 5] 13.5% | activity, negative = inhibition [2, 6] 3.94% | Potency (3D7) | Potency (AA1029) | Potency (ATS189) | Potency (ATS95) | Potency (C2A) | Potency (CP185) | Potency (CP191) | Potency (CP192) | Potency (CP194) | Potency (CP201) | Potency (CP203) | Potency (CP211)
0.739: Z-AUC ([1]; measured here: PEO4 Z-AUC)
0.535: Z-AUC [1, 4]

CC(CCc1ccc(O)cc1)NCCc1ccc(O)c(O)c1 (configuration not stated)
inactive: activity, negative = inhibition [2, 5] 7.14% | activity, negative = inhibition [2, 6] -3.6% | Potency (3D7) | Potency (AA1029) | Potency (AS120) | Potency (ATS189) | Potency (ATS95) | Potency (C2A) | Potency (CP185) | Potency (CP191) | Potency (CP192) | Potency (CP194) | Potency (CP201) | Potency (CP203) | Potency (CP211)

Cn1ccc2cc3c(cc21)CCN3C(=O)Nc1cccnc1
active: Potency (7G8) 8.91 µM
0.473: Z-AUC [1, 4]
0.355: Z-AUC ([1]; measured here: PEO4 Z-AUC)
inactive: Z-AUC [1] 0.66

CN1CCC(=C2c3ccccc3CC(=O)c3sccc32)CC1
inactive: Z-AUC [1] 1.25 | Potency (CP192)
0.927: Z-AUC ([1]; measured here: PEO4 Z-AUC)
active: Potency ([2]; parasite line A) 5.01 µM | Potency (7G8) 11.2 µM | Potency (ATS95) 11.2 µM | Potency (CP203) 8.49 µM
1.46: Z-AUC [1, 4]

CC1(C)O[C@H]2CC(=O)OC[C@]23[C@H]2CC[C@@]4(C)[C@H](c5ccoc5)OC(=O)[C@H]5O[C@]54[C@]2(C)C(=O)C[C@@H]13
1.11: z-score [3, 9]
0.649: z-score [3, 8]
0.617: z-score [3, 7]

CC1(CN2CCC(n3c(=O)[nH]c4ccccc43)CC2)OCc2ccccc2-n2cccc21 (configuration not stated)
active: Potency (7G8) 3.16 µM | Potency (AS120) 10 µM
0.846: Z-AUC [1, 4]
inactive: Z-AUC [1] 1.14 | Potency (CP192)
0.865: Z-AUC ([1]; measured here: PEO4 Z-AUC)

Reference: PubChem BioAssay (NCATS)
